Results reported in the supplement of paper PMC10849652.
About 8,800 targets were measured; listed, in parts, are those with a hit and a random draw of the rest. About 0.5% of all pairs of compound and target were hits.

What was measured:
Assay in all cases: log2 fold change, soluble protein after heating vs DMSO (PISA); higher = thermal stabilisation; K562 lysate, 10 uM; active = over 0.2 and 3.5 SD of the protein, either way, in both replicates (recomputed)
[1] = compound: Cc1cn(-c2cc(NC(=O)c3ccc(C)c(Nc4nccc(-c5cccnc5)n4)c3)cc(C(F)(F)F)c2)cn1 [nilotinib]
Summary of the method: (§1)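 Values give the log-two fold change in thermal stability against solvent controls, from duplicates. Crude K562 extract at 1 mg/mL protein, made by dounce homogenisation in PBS pH 7.4 with 1 mM MgCl2, was treated with 10 μM compound for 30 min. After 3 min heating across 48°C-58°C, aliquots were pooled, adjusted to 0.5% NP-40 at 4°C and centrifuged at 21,000xg for 90 min. The supernatant was measured by TMTpro 16plex LC-MS/MS with channel sums equalised.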

[2] = compound: Cc1nc(Nc2n[nH]c3c2CN(C(=O)N[C@H](CN(C)C)c2ccccc2)C3(C)C)c2sccc2n1
Summary of the method: as §1

[3] = compound: Cc1nc(Nc2ncc(C(=O)Nc3c(C)cccc3Cl)s2)cc(N2CCN(CCO)CC2)n1 [dasatinib]
Summary of the method: as §1

[4] = compound: Cc1ncc(-c2ccnc(Nc3ccc(S(C)(=O)=O)cc3)n2)n1C(C)C
Summary of the method: as §1

[5] = compound: Cn1cc(-c2ccc3c(c2)CCN3C(=O)Cc2cccc(C(F)(F)F)c2)c2c(N)ncnc21
Summary of the method: as §1

[6] = compound: Cn1cc(CNCC2CCN(c3ncc(C(=O)NO)cn3)CC2)c2ccccc21 [quisinostat]
Summary of the method: as §1

[7] = compound: Cn1cncc1[C@@](N)(c1ccc(Cl)cc1)c1ccc2c(c1)c(-c1cccc(Cl)c1)cc(=O)n2C [tipifarnib]
Summary of the method: as §1

[8] = compound: NC(=O)Nc1cc(-c2cccc(F)c2)sc1C(=O)N[C@H]1CCCNC1
Summary of the method: as §1

[9] = compound: NC(=O)c1cnc(N[C@@H]2CCCC[C@@H]2N)nc1Nc1cccc(-n2nccn2)c1
Summary of the method: as §1

[10] = compound: NC1(c2ccc(-c3nc4ccn5c(=O)[nH]nc5c4cc3-c3ccccc3)cc2)CCC1
Summary of the method: as §1

Measured: log2 fold change

EIF2B5 (UniProt Q13144)
inactive: [1] -0.004 | [2] 0.037 | [3] -0.015 | [4] 0.008 | [5] 0.01 | [6] -0.002 | [7] -0.006 | [8] 0.038 | [9] -0.01 | [10] -0.011

EXTL2 (UniProt Q9UBQ6)
inactive: [1] 0.07 | [2] -0.085 | [3] 0.127 | [4] 0.081 | [5] 0.13 | [6] -0.146 | [7] 0.017 | [8] 0.035 | [9] -0.068 | [10] 0.003

EIF2B4 (UniProt Q9UI10)
inactive: [1] 0.053 | [2] -0.005 | [3] 0.014 | [4] 0.033 | [5] -0.022 | [6] 0.02 | [7] 0.016 | [8] 0.022 | [9] 0.039 | [10] -0.021

EIF3I (UniProt Q13347)
inactive: [1] 0.022 | [2] -0.004 | [3] -0.018 | [4] 0.013 | [5] 0.044 | [6] -0.009 | [7] 0.018 | [8] 0.036 | [9] 0 | [10] -0.013

GDPD1 (UniProt Q8N9F7)
UniProt Q8N9F7, sequence (Q8N9F7 whole entry, looked up): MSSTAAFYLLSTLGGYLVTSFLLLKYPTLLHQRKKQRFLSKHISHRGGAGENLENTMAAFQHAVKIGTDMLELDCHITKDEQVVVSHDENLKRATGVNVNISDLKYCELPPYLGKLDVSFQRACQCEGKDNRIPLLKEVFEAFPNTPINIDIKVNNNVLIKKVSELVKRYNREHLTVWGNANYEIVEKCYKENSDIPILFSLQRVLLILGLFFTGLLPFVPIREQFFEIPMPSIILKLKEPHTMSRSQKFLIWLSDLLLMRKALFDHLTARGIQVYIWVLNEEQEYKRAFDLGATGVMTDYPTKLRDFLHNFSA
inactive: [1] -0.047 | [2] 0.011 | [3] 0.026 | [4] 0.011 | [5] -0.05 | [6] -0.056 | [7] 0.024 | [8] -0.02 | [9] 0.053 | [10] -0.017

FBLL1 (UniProt A6NHQ2)
inactive: [1] 0.006 | [2] -0.015 | [3] -0.048 | [4] -0.101 | [5] 0 | [6] -0.07 | [7] -0.009 | [8] 0.026 | [9] -0.037 | [10] 0

GCLM (UniProt P48507)
inactive: [1] -0.03 | [2] 0.016 | [3] -0.033 | [4] 0.013 | [5] 0.027 | [6] 0.016 | [7] 0.007 | [8] 0 | [9] -0.005 | [10] -0.005

DSN1 (UniProt Q9H410)
inactive: [1] -0.006 | [2] 0.023 | [3] -0.022 | [4] 0.001 | [5] 0.011 | [6] -0.015 | [7] -0.015 | [8] 0.05 | [9] 0.014 | [10] 0.031

DVL2 (UniProt O14641)
inactive: [1] -0.03 | [2] -0.003 | [3] -0.114 | [4] 0.027 | [5] -0.063 | [6] -0.13 | [7] -0.027 | [8] 0.102 | [9] 0.236 | [10] -0.097

EPB41 (UniProt P11171)
inactive: [1] -0.01 | [2] 0.024 | [3] 0 | [4] -0.007 | [5] 0.031 | [6] 0.039 | [7] 0.011 | [8] 0.003 | [9] 0.012 | [10] 0.003

FAM120B (UniProt Q96EK7)
inactive: [1] -0.067 | [2] -0.017 | [3] -0.033 | [4] -0.008 | [5] 0.017 | [6] -0.062 | [7] 0.05 | [8] 0.015 | [9] -0.029 | [10] -0.048

FYCO1 isoform 4 (UniProt Q9BQS8)
UniProt Q9BQS8, sequence (Q9BQS8 whole entry, looked up): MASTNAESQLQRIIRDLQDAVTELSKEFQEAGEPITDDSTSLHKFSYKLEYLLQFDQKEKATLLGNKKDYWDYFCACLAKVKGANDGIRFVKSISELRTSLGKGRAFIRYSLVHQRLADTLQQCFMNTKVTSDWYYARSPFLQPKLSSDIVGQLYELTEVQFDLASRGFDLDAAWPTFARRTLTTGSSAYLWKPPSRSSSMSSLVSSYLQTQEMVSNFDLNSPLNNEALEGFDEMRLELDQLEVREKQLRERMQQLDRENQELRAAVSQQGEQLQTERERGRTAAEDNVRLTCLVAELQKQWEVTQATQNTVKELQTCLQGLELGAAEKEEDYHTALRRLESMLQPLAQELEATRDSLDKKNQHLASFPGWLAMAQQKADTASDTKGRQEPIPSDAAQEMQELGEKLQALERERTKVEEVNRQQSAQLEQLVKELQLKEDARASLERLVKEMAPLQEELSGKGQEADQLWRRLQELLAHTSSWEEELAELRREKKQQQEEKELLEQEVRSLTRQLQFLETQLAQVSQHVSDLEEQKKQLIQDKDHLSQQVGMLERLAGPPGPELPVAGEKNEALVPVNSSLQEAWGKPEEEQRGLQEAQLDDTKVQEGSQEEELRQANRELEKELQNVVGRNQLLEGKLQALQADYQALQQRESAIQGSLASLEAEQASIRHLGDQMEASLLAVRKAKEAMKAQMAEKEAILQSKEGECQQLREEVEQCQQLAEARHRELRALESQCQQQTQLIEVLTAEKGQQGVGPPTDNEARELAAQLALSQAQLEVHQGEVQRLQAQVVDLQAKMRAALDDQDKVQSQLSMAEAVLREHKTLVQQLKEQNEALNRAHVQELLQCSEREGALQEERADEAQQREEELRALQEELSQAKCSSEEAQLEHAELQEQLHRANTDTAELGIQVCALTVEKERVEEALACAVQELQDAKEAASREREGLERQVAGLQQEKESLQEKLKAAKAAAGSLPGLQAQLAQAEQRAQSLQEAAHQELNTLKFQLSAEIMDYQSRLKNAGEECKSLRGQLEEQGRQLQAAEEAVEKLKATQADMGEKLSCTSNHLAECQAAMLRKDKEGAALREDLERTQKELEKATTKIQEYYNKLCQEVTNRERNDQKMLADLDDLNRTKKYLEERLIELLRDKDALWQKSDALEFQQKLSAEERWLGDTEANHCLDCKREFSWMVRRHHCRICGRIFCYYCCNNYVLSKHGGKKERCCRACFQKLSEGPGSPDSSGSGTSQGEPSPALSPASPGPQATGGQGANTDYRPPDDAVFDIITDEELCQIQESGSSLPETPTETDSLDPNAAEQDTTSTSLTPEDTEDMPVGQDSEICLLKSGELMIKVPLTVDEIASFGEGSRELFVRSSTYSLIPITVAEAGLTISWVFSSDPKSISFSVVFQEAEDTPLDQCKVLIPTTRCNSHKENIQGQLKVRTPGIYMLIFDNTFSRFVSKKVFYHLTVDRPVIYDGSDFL
inactive: [1] -0.02 | [2] -0.022 | [3] 0.011 | [4] 0.016 | [5] 0.031 | [6] -0.014 | [7] -0.012 | [8] 0.019 | [9] 0.015 | [10] -0.008

DYRK1A (UniProt Q13627)
inactive: [1] -0.018 | [2] 0.062 | [3] -0.021 | [4] 0.031 | [5] 0.033 | [6] -0.026 | [7] -0.06 | [8] 0.072 | [9] -0.01 | [10] -0.013

FOXK1 (UniProt P85037)
inactive: [1] -0.006 | [2] -0.014 | [3] -0.065 | [4] -0.038 | [5] 0.004 | [6] -0.031 | [7] -0.042 | [8] -0.002 | [9] -0.011 | [10] 0.007

FCHO1 (UniProt O14526)
UniProt O14526, sequence (O14526 whole entry, looked up): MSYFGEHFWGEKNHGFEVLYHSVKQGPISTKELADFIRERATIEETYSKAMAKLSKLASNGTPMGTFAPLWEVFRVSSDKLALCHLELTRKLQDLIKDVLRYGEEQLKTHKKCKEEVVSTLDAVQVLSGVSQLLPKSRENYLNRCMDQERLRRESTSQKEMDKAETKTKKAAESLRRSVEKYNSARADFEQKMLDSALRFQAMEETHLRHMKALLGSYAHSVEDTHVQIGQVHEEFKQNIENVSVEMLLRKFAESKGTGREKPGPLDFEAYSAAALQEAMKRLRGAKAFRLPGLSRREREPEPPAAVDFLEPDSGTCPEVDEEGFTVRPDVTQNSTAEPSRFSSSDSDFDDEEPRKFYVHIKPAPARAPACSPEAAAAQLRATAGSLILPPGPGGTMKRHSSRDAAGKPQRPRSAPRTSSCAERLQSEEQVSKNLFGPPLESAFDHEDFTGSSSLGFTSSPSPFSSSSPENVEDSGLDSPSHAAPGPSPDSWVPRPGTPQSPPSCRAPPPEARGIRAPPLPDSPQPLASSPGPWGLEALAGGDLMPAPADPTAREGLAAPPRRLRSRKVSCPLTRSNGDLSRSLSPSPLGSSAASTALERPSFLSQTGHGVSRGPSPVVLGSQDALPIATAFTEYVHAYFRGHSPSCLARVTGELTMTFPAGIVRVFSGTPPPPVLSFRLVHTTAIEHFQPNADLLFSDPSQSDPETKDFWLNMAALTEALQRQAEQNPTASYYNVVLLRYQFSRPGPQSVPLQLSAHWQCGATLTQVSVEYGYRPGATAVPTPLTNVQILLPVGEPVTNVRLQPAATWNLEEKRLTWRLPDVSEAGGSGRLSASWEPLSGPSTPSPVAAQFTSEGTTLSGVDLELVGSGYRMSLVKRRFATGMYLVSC
inactive: [1] 0.007 | [2] -0.02 | [3] -0.022 | [4] 0.035 | [5] 0.02 | [6] 0.013 | [7] -0.025 | [8] 0.063 | [9] 0.006 | [10] 0.007

ENO2 (UniProt P09104)
inactive: [1] 0.006 | [2] 0.017 | [3] 0.036 | [4] 0.025 | [5] 0 | [6] -0.03 | [7] -0.021 | [8] 0.001 | [9] -0.043 | [10] 0.003

GIPC3 (UniProt Q8TF64)
inactive: [1] 0.183 | [3] -0.071 | [4] 0.097 | [5] -0.009 | [6] -0.309 | [7] -0.067 | [8] 0.134 | [9] 0.045 | [10] 0.016
active: [2] -0.602

EEF1AKMT4 (UniProt P0DPD7)
inactive: [1] -0.01 | [2] -0.064 | [3] -0.051 | [4] 0.04 | [5] -0.109 | [6] 0.075 | [7] 0.004 | [8] 0.105 | [9] 0.096 | [10] -0.064

EEF1AKNMT (UniProt Q8N6R0)
inactive: [1] 0.006 | [2] -0.008 | [3] -0.044 | [4] -0.011 | [5] 0.043 | [6] -0.093 | [7] -0.003 | [8] 0.045 | [9] -0.013 | [10] 0.01

FMNL1 isoform 3 (UniProt O95466)
UniProt O95466, sequence (O95466 whole entry, looked up): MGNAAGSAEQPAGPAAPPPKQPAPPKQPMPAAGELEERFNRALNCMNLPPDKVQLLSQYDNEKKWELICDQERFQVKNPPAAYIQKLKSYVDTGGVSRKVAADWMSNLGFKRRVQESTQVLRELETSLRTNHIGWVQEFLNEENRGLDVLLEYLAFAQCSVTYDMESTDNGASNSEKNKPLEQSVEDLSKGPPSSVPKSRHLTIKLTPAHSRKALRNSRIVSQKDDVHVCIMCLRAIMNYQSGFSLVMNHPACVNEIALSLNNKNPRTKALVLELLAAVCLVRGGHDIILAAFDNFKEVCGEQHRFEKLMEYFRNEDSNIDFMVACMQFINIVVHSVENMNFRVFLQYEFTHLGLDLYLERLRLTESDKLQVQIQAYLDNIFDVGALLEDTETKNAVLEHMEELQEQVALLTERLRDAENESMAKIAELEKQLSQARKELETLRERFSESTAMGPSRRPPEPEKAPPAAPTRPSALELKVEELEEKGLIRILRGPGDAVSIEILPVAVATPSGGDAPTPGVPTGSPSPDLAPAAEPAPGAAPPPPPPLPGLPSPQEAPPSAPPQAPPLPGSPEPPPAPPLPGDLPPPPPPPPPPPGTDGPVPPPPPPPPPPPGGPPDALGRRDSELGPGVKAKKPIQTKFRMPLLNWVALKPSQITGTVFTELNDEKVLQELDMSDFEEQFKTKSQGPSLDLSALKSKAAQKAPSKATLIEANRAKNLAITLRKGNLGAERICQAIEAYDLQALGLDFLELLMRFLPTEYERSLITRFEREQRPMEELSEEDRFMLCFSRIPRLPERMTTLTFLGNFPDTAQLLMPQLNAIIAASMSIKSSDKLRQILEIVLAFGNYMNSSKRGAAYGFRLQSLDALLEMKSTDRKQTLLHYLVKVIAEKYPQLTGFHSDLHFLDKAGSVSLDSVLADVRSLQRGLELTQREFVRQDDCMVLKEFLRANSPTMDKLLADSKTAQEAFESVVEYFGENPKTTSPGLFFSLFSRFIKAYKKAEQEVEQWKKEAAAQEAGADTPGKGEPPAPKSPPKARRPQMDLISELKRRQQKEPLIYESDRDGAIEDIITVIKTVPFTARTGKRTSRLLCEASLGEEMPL
inactive: [1] -0.174 | [2] -0.043 | [3] -0.13 | [4] -0.135 | [5] 0.009 | [6] -0.047 | [7] -0.038 | [8] -0.051 | [9] 0.012 | [10] -0.042

FIBP (UniProt O43427)
inactive: [1] -0.001 | [2] 0.036 | [3] 0.013 | [4] -0.024 | [5] -0.043 | [6] 0.019 | [7] -0.037 | [8] 0.024 | [9] 0 | [10] 0

EMP3 (UniProt P54852)
UniProt P54852, sequence (P54852 whole entry, looked up): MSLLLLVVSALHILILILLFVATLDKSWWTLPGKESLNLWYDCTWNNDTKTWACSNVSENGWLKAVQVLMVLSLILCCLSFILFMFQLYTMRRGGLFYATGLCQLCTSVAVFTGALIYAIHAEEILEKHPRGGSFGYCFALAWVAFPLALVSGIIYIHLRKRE
inactive: [1] 0.007 | [2] 0.094 | [3] -0.046 | [4] 0.02 | [5] -0.046 | [6] -0.144 | [7] 0.031 | [8] 0.013 | [9] -0.035 | [10] -0.008

ERLIN1 (UniProt O75477)
UniProt O75477, sequence (O75477 whole entry, looked up): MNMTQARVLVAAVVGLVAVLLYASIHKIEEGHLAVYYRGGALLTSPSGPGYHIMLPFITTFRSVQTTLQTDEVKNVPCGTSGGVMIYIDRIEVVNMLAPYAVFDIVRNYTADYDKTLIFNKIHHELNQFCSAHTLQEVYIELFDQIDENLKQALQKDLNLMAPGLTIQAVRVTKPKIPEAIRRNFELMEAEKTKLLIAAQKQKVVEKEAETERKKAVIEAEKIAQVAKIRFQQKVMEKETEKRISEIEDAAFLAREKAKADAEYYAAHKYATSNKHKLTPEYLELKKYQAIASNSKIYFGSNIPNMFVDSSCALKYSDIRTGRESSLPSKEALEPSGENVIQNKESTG
inactive: [1] 0.011 | [2] -0.031 | [3] -0.01 | [4] -0.034 | [5] 0.033 | [6] 0.107 | [7] 0.049 | [8] -0.047 | [9] -0.009 | [10] 0.035

GFPT1 (UniProt Q06210)
inactive: [1] 0.003 | [2] -0.009 | [3] -0.013 | [4] 0.008 | [5] 0.002 | [6] -0.031 | [7] -0.006 | [8] 0.027 | [9] -0.003 | [10] -0.025

EED, A0A5F9ZI63
inactive: [1] -0.019 | [2] 0.035 | [3] -0.022 | [4] -0.005 | [5] -0.027 | [6] 0 | [7] 0.006 | [8] 0.026 | [9] -0.006 | [10] -0.015

GEMIN5 (UniProt Q8TEQ6)
inactive: [1] -0.003 | [2] -0.001 | [3] -0.046 | [4] 0.001 | [5] 0.037 | [6] -0.102 | [7] 0.015 | [8] 0.031 | [9] 0.003 | [10] -0.027

EEF1A1P5 (UniProt Q5VTE0)
inactive: [1] -0.055 | [2] 0.005 | [3] -0.172 | [4] -0.083 | [5] 0.005 | [6] -0.054 | [7] 0.008 | [8] 0.016 | [9] 0.006 | [10] -0.013

ETHE1 (UniProt O95571)
active: [1] 0.25
inactive: [2] -0.124 | [3] -0.037 | [4] 0.095 | [5] -0.046 | [6] -0.015 | [7] -0.181 | [8] 0.055 | [9] 0 | [10] -0.002

GGT7 (UniProt Q9UJ14)
UniProt Q9UJ14, sequence (Q9UJ14 whole entry, looked up): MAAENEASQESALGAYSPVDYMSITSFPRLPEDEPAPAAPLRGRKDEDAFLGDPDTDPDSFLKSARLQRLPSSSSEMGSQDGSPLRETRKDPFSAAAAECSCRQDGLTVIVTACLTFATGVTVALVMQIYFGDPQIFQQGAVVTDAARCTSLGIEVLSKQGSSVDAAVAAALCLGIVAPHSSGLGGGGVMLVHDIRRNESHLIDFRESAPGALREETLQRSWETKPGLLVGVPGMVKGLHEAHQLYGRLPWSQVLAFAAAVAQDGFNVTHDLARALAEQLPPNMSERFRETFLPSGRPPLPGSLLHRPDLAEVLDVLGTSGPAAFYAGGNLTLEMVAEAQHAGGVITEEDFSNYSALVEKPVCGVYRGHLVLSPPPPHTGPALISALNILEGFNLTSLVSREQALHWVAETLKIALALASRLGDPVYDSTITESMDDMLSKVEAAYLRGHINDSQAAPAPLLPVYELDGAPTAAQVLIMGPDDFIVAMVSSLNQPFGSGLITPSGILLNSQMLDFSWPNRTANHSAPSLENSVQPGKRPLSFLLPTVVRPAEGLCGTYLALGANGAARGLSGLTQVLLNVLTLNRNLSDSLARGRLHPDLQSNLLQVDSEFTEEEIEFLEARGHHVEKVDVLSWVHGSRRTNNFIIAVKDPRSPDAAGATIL
inactive: [1] -0.061 | [2] -0.023 | [3] -0.083 | [4] 0.014 | [5] -0.012 | [6] 0.092 | [7] -0.008 | [8] 0.071 | [9] 0.007 | [10] 0.02

FAM76B (UniProt Q5HYJ3)
inactive: [1] -0.044 | [2] 0.019 | [3] 0.093 | [4] -0.004 | [5] 0.005 | [6] -0.028 | [7] -0.019 | [8] -0.032 | [9] -0.026 | [10] -0.07
